Here are results for 36 molecules from PubChem BioAssay (Tox21).

“And” between values parts separate entries of the source, which are not always exact repeats. Identical values can stand only once. Inconclusive results are not listed. A call without a number means that no potency is given here. The source made the active and inactive calls. Calls come from the whole dose curve; as a rule, active = well fitted curve in the direction sought with a large enough effect in the repeat runs; inconclusive = weak or mixed curves; inactive = no such curve, though single readings can be large; an effect the other way counts as inactive or inconclusive. Starred links: 1 amine or outer side, 2 acyl side, 3 side chain; linkers in the order of their positions; H or OH if unused. Positions of bridges follow the written chain, without caps; N, C: chain ends. Non-standard residues stand in square brackets, D forms with d. Residues, ends and D or L forms follow the SMILES beside them. Chains are numbered I, II in the order given. Actinocin(9to1) = Cc1c2oc3c(C)ccc(C(=O)[*:1])c3nc-2c(C(=O)[*:2])c(N)c1=O; NMeV = CN[C@H](C(=O)O)C(C)C; Sar = CNCC(=O)O

One experiment is described as follows: qHTS assay to identify small molecule antagonists of the retinoid acid receptor (RAR) signaling pathway - cell viability counter screen (AID 1159551). Note: nearly all actives have a fitted effect of over 35% in size. Particulars: C3RL4 cells viability, ATP luminescence (CellTiter-Glo), 6 h; series mostly up to 92.4 µM. The gist of the method:
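Luminescent ATP quantitation (CellTiter-Glo) gave cell viability in C3RL4 cells exposed to test chemicals for 6 h at 37 C alongside 1 uM final retinol.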
In general terms: Quantitative high-throughput screening tests each substance at several concentrations.
As for `COc1ccc(CCN(C)CCCC(C#N)(c2ccc(OC)c(OC)c2)C(C)C)cc1OC` (stereo not given), the Potency result is “inactive”. In the case of `CC1COC(=O)O1` (stereo not given), the Potency entry was “inactive”. Turning to `CCOc1ccccc1C(N)=O`, the Potency result was “inactive”. For `Clc1ccc2c(c1)C(N1CCNCC1)=Nc1ccccc1O2`, the Potency result was “inactive”.

As to `CC(=O)CC(C)=O`, the Potency entry was “inactive”. `CCN(CC)C(=S)SSC(=S)N(CC)CC`: the Potency result is “inactive”. The same measure, in the same setting: the result for `CC(C)(C)NC(=O)[C@@H]1CN(Cc2cccnc2)CCN1C[C@@H](O)C[C@@H](Cc1ccccc1)C(=O)N[C@H]1c2ccccc2C[C@H]1O` reads “inactive”. As to `Nc1cc(S(=O)(=O)O)cc2cc(S(=O)(=O)O)cc(O)c12`, the Potency entry is “inactive”. As to `CCC(C)(C)C(=O)O[C@H]1C[C@@H](C)C=C2C=C[C@H](C)[C@H](CC[C@@H]3C[C@@H](O)CC(=O)O3)[C@H]21`, the Potency result was “inactive”.

For the molecule `CC[C@]1(O)C[C@@H]2CN(CCc3c([nH]c4ccccc34)[C@@](C(=O)OC)(c3cc4c(cc3OC)N(C)[C@H]3[C@@](O)(C(=O)OC)[C@H](OC(C)=O)[C@]5(CC)C=CCN6CC[C@]43[C@@H]65)C2)C1`, the Potency entry was “inactive”. As to `CCCCCCCCCCCC[N+](C)(C)C`, the Potency entry was “inactive”.

Turning to `O=C(Cl)c1cccc(C(=O)Cl)c1`, the Potency entry is “inactive”. `CC(=O)C1=C(C)[C@@H]2C[C@@]3(C1)[C@H](C)CC[C@H]3C2(C)C`: the Potency result was “inactive”. As for `BrC1CCC(Br)C(Br)CCC(Br)C(Br)CCC1Br` (stereo not given), the Potency result is “inactive”.

`OCCN1CCNCC1`: the Potency result is “inactive”.

As for `O`, the Potency entry is “inactive”. Regarding `CCC(=O)/C=C/C1C(C)=CCCC1(C)C` (stereo not given), the Potency result is “inactive”.

With `CC(C)(C)c1cc(C(C)(C)C)c(O)c(C(C)(C)C)c1`, the Potency result is “inactive”. In the case of `NC(=Nc1ccccc1)Nc1ccccc1`, the Potency entry is “inactive”. As to `COC(=O)[C@H]1[C@H]2C[C@@H]3c4[nH]c5cc(OC)ccc5c4CCN3C[C@H]2C[C@@H](OC(=O)c2cc(OC)c(OC)c(OC)c2)[C@@H]1OC`, the Potency result is “inactive”. `[Cl][In]([Cl])[Cl]`: the Potency entry is “inactive”.

Take `CCn1c2ccccc2c2cc(N)ccc21`: the Potency entry is “inactive”. Turning to `Cc1cc(C(C)(C)C)c(O)c(C(C)(C)C)c1`, the Potency result was “inactive”. For `CC(=O)O[C@]1(C(C)=O)CC[C@H]2[C@@H]3C[C@H](C)C4=CC(=O)CC[C@]4(C)[C@H]3CC[C@@]21C`, the Potency entry was “inactive”.

Turning to `CCCCCC(=O)O[C@]1(C(C)=O)CC[C@H]2[C@@H]3CCC4=CC(=O)CC[C@]4(C)[C@H]3CC[C@@]21C`, the Potency entry was “inactive”. For the molecule `CCCN[C@H]1CCc2nc(N)sc2C1`, the Potency result was “inactive”.

In the case of `Cc1cc(C2(c3cc(C)c(O)cc3C)OS(=O)(=O)c3ccccc32)c(C)cc1O`, the Potency result was “inactive”.

As to `O=C1OC2(c3ccc(O)cc3Oc3cc(O)ccc32)c2ccccc21`, the Potency entry was “inactive”. On the same count and under the same terms, the result for `CC(COc1ccccc1)N(CCCl)Cc1ccccc1` (stereo not given) reads “inactive”; that for `C=C(C)C(=O)O`, “inactive”.

Another experiment can be described thus: qHTS assay to identify small molecule antagonists of the retinoic acid receptor (RAR) signaling pathway (AID 1159552; note: nearly all actives have a fitted effect of over 50% in size; note: potency is the fitted concentration of half-maximal effect). Particulars: C3RL4 RARE luciferase reporter, retinol-stimulated, 6 h; series mostly up to 92.4 µM. The gist of the method: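 Retinol signaling pathway inhibitors screened in C3RL4 RARE-luciferase reporter cells seeded overnight at 37 C, then compounds added with 1 uM (final) retinol as pathway substrate. After 6 hr at 37 C, luciferase luminescence read after 30 min at room temperature.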
`Oc1ccc(Cl)cc1Cc1cc(Cl)ccc1O`: the Potency was 31.2 µM (active) and 27.3 µM (active). As to `CCCCC(CC)COC(=O)CC(C(=O)OCC(CC)CCCC)S(=O)(=O)O` (stereo not given), the Potency result was “inactive”. Take `Cc1c2oc3c(C)ccc(C(=O)N[C@@H]4C(=O)N[C@H](C(C)C)C(=O)N5CCC[C@H]5C(=O)N(C)CC(=O)N(C)[C@@H](C(C)C)C(=O)O[C@@H]4C)c3nc-2c(C(=O)N[C@@H]2C(=O)N[C@H](C(C)C)C(=O)N3CCC[C@H]3C(=O)N(C)CC(=O)N(C)[C@@H](C(C)C)C(=O)O[C@@H]2C)c(N)c1=O` (I: T[dV]P[Sar][NMeV] / II: T[dV]P[Sar][NMeV]; ester I:1-I:C, II:1-II:C; linker I:N-II:N via Actinocin(9to1)): the Potency is 16.8 nM (active) and 10.6 nM (active).

As to `C=CC(=O)OCCCCCCOC(=O)C=C`, the Potency was 13.9 µM (active) and 21.7 µM (active). Turning to `O=S(=O)(O)c1ccc2nc(-c3ccccc3)[nH]c2c1`, the Potency result is “inactive”. With `Oc1c(Cl)cc(Cl)c(Cl)c1Cc1c(O)c(Cl)cc(Cl)c1Cl`, the Potency is 24.3 µM (active) and 15 µM (active).

Another experiment in a line: qHTS assay to identify small molecule antagonists of the estrogen related receptor (ERR) signaling pathway (AID 1224819; note: nearly all actives have a fitted effect of over 50% in size; note: potency is the fitted concentration of half-maximal effect). The note with it: ERR reporter cell line, luciferase inhibition; series mostly up to 46.1 µM. The gist of the method: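 Seed ERR cells 2,000/well; rest 6 h at 37 C/5% CO2; pin compounds in DMSO; incubate 18 h at 37 C; add One-Glo; wait 30 min at room temperature; measure luminescence.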
On to `CCN(CC)C(=S)SSC(=S)N(CC)CC`, for which the Potency is 10.9 µM (active) and 16.2 µM (active). As for `NC(=Nc1ccccc1)Nc1ccccc1`, the Potency result is “inactive”. With `COC(=O)[C@H]1[C@H]2C[C@@H]3c4[nH]c5cc(OC)ccc5c4CCN3C[C@H]2C[C@@H](OC(=O)c2cc(OC)c(OC)c(OC)c2)[C@@H]1OC`, the Potency is 21.1 µM (active).

Take `[Cl][In]([Cl])[Cl]`: the Potency result was “inactive”.
